Abeta yeast res – qHTS for compounds that reverse cellular toxicity of Amyloid beta (A-beta) peptide in yeast: Primary Screen; yeast expressing A-beta42, growth rescue, OD600, 48 h; response scale: 0% DMSO, 100% iron-clioquinol control; Potency, µM (doses to about 46.1 µM), usual class: activators; actives 0.063% (n = 410,000); AID 1347071, 2019; also: nearly all actives have a fitted effect of over 55% in size
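Yeast A-beta toxicity model in growth medium with pinned compounds, 48 h at 30 C; growth read as absorbance at 600 nm. Normalized to FeCl3/clioquinol equimolar mix (positive) and DMSO (negative).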
TDP43 rescue – qHTS of TDP-43 Inhibitors; TDP-43 expressing yeast growth rescue, BacTiter-Glo, 24 h; Potency, µM (top dose mostly 46.1 µM), hits mostly activators; actives 1.8% (n = 410,000); AID 652104, 2013; also: nearly all actives have a fitted effect of over 50% in size
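Luminescence from BacTiter-Glo reports growth of TDP-43-expressing yeast after 24 hr at 30 deg C with compound. Cells were raffinose-pregrown to mid-log, then seeded in galactose medium at OD600=0.02.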
Mito fusion act – qHTS Assay for Small Molecule Inhibitors of Mitochondrial Division or Activators of Mitochondrial Fusion; S. cerevisiae fusion-defective mutant growth rescue, CellTiterGlo 48 h; Potency, µM (top dose mostly 46.1 µM), usual class: activators; AID 485298, 2010; actives 0.23% (n = 320,000); also: nearly all actives have a fitted effect of over 45% in size
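Temperature-sensitive fusion-defective S. cerevisiae (e.g. fzo1-1, mgm1-5) were grown with compound in YPEG medium (3% ethanol, 3% glycerol) for 48 hours at 37C. Growth rescue was measured as viability by CellTiterGlo luminescence after 10 minutes at ambient.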
aSyn yeast inh – qHTS of alpha-syn Inhibitors. Yeast expressing alpha-synuclein, growth rescue, BacTiter-Glo, 24 h. AID 652106, 2013. actives 0.14% (n = 370,000). Potency, µM (doses to about 46.1 µM), usual class: activators; also: nearly all actives have a fitted effect of over 65% in size
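Readout is rescue of growth in alpha-synuclein-expressing yeast, so inhibitors of toxicity appear as activators. Growth after 24 hr at 30 deg C in galactose medium is quantified by luminescence.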
FUS suppressor – qHTS for Suppressors of FUS Proteinopathy: Primary screen using FUS-linked yeast assay; S. cerevisiae FUS-expressing, growth rescue, OD600, 24 h; Potency, µM (doses to about 76.6 µM), most hits filed as activators; actives 0.24% (n = 390,000); also: nearly all actives have a fitted effect of over 55% in size
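Yeast expressing FUS under galactose induction, OD 0.005 in 2% galactose medium; compounds in a dilution series, 24 h at 30C. Growth rescue by absorbance at 600 nm; CP55940 positive control, DMSO negative.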
Hits are given with their value; i = inactive; ? = inconclusive; nt = not tested or not shown; [ ] = another dose, or the depositor's remark. Compounds with a hit are over-represented: about 2.2% of the library has one in this group of screens. Calls follow the shape of the dose curve; as a rule, active = well fitted curve in the direction sought with a large enough effect; inconclusive = small, poorly fitted or top-dose-only effect, or another doubt; inactive = no such curve, though single readings can be large; an effect the other way counts as inactive or inconclusive.

SMILES	Abeta yeast res	TDP43 rescue	Mito fusion act	aSyn yeast inh	FUS suppressor
O=C(Nc1ccccc1)C(Cl)C(=O)c1ccccc1 (stereo not drawn)	i	i	i	i	i
Cc1cc(N/N=C/c2cccc(Cl)c2)nc(-n2nc(C)cc2C)n1	i	14µM	i	i	i
Cc1ccc(C2=Nc3ccccc3N(C(=O)c3ccccc3)C(C)C2)cc1 (stereo not drawn)	i	i	20µM	i	nt
COc1ccc([N+](=O)[O-])cc1NC(=O)CSCc1ccc(Br)cc1	i	12.6µM	?	i	i
Cc1ccc(S(=O)(=O)n2nc(-c3ccccc3)nc2NCc2ccc(Cl)cc2)cc1	i	i	nt	nt	i
Cc1cccc(C)c1NC(=O)CCCN1C(=O)C(c2ccccc2)Oc2cccnc21 (stereo not drawn)	i	i	12.6µM	i	i
CCCCCC[C@@H](CCCc1ccccc1OC)CN(CCCC)S(C)(=O)=O	nt	nt	nt	nt	i
Cc1n[nH]c(C)c1S(=O)(=O)NCCc1c[nH]c2ccccc12	nt	nt	nt	nt	i
CC(NC(=S)NCc1ccc(F)cc1)C12CC3CC(CC(C3)C1)C2 (stereo not drawn)	5.6µM	i	i	i	i
O=C(Nc1nc2c(Cl)ccc(Cl)c2s1)c1ccco1	i	?	i	i	i
CC1(C)Cc2nc3sc4c(N(CCO)CCO)ncnc4c3cc2CO1	i	i	i	i	i
O=C(Nc1ccc(F)c(Cl)c1)C1CCCCC1	i	18µM	i	i	i
Cc1nc2ccc(NC(=O)COc3cccc(F)c3)cc2s1	i	20µM	i	i	i
C=CCn1c(N)c(C(=O)Nc2cccc(C)c2)c2nc3ccccc3nc21	i	25µM	i	i	i
CCCCCCCCOC(=O)c1cc([N+](=O)[O-])c(Sc2ncnc3nc[nH]c23)c([N+](=O)[O-])c1	i	13µM	nt	i	nt
C[C@H]1C(=O)CC[C@@]23CCCN2C(=O)CCC[C@@H]13	nt	nt	nt	nt	i
CC1(c2cc([N+](=O)[O-])cc([N+](=O)[O-])c2)CC(C)(C)N(C(=O)c2ccccc2)c2ccccc21 (stereo not drawn)	i	25µM	i	i	i
O=C(Nc1cccc([N+](=O)[O-])c1)N1CCCc2ccccc21	i	11µM	i	i	i
CC(=O)N/C(N)=N/c1nc(=O)c2ccccc2s1	i	i	i	i	i
Cc1ccc2c(c1)N(CCCC(=O)N(C)Cc1ccccc1F)C(=O)CO2	nt	nt	nt	nt	i
CC1(OC(=O)c2ccco2)C(=O)C=C2C=C(C3CC3)OC=C2C1=O (stereo not drawn)	i	11.2µM	nt	i	i
COc1ccc(C2=CC(=O)C[C@H](c3ccc(F)cc3)C2)cc1OC	i	22µM	?	i	i
CCOc1ccc2nc(SCC(=O)NCc3ccco3)sc2c1	i	14.1µM	i	i	i
COc1cc(C(=O)NCCSc2c(C)[nH]c3ccccc23)cc(OC)c1OC	i	i	nt	nt	i
CCc1cc(Cn2nc(-c3ccccc3)cc2C(=O)NCc2cccs2)on1	i	i	13µM	i	i
SMILES	Abeta yeast res	TDP43 rescue	Mito fusion act	aSyn yeast inh	FUS suppressor
O=C1/C(=C/c2ccncc2)SC(=S)N1C1CCS(=O)(=O)C1 (stereo not drawn)	i	12.6µM	i	i	i
COc1ccc(C(=O)NC(c2ccccc2Cl)c2cc(Cl)c3cccnc3c2O)cc1 (stereo not drawn)	i	?	nt	16µM	i
O=C(CNS(=O)(=O)c1cccc2ccccc12)N1CCN(c2ncccn2)CC1	nt	nt	nt	nt	i
Cc1nc(CSc2nnc(Nc3cccc(C)c3C)s2)cs1	i	7.9µM	i	i	nt
O=C(O)c1ccc(NC(=O)c2cc3c([nH]c2=O)CCCC3=O)cc1	nt	nt	nt	i	nt
Brc1ccc(-c2csc(-c3c[nH]c4ccccc34)n2)cc1	i[9.22 µM]	i	i	i	i
COc1ccc(C(C)(O)c2nc(-c3ccccc3)cs2)cc1 (stereo not drawn)	?	8.91µM	nt	?	i
Cc1cc(C)cc(OCc2nnc(SCC(=O)c3ccccc3)o2)c1	i	i	i	i	i
Cc1ccc(S(=O)(=O)Nc2cc3c(cc2NCc2ccccc2)n(C)c(=O)n3C)c(C)c1	i	i	nt	nt	i
CC(CCc1ccccc1)NC(=O)c1cc2sccc2n1C (stereo not drawn)	i	i	i	i	i
Cc1ccc(C)c(N2CCN(S(=O)(=O)c3c(C)noc3C)CC2)c1	i	i	?	i	i
C#CCNC(=O)C[C@@H]1C(=O)N2CCCC3=C2[C@@]1(C(=O)OCC)CCC3	nt	nt	nt	nt	i
Cc1nn(Cc2ccccc2Cl)c(C)c1C(=O)NC1=NCCS1	i	i	i	i	i
COc1ccc([N+](=O)[O-])cc1NC(=O)Nc1ccccc1	i	i	i	i	i
COc1cn(CC(=O)Nc2cc(C)cc(C)c2)c(CN2CCCCC2)cc1=O	i	i	nt	nt	i
CS(=O)(=O)NCCc1csc2nc(-c3ccccc3)nn12	i	i	nt	nt	i
COc1cc(OC)c(C2CC(=O)N3CN(c4ccccc4)CSC3=C2C#N)cc1OC (stereo not drawn)	i	i	i	i	?
Cc1ccc(Sc2c(O)c3ccccc3n(C)c2=O)cc1	?	3.16µM	14.1µM	i	i
CCOc1ccc(C2=CC(c3cc(Br)ccc3F)n3ncnc3N2)cc1Cl (stereo not drawn)	i	35µM	nt	nt	i
Cc1cccn2c(=O)c(C=NCc3ccccc3)c(NCCO)nc12	i	i	i	i	i
Cc1cc(Cl)ccc1Nc1nc(NCc2ccco2)nc2nccnc12	nt	nt	nt	i	nt
O=C(Nc1ccc(F)cc1)c1cccnc1NCCc1ccccc1	i	13µM	18µM	i	i
Clc1cccc(Nc2nc(-c3ccncc3)cs2)c1	i	13µM	i	i	i
CCOC(=O)N1CCN(C(=O)C[C@H]2C[C@@]3(C(=O)OC)C(=C[C@H](C(C)C)O[C@@H]3C3CC3)N(Cc3ccco3)C2=O)CC1	nt	nt	nt	nt	i
CC(C)(C)OC(=O)[C@H](Cc1ccccc1)NC(=O)c1nc[nH]c1C(=O)NC1CCN(C(=O)OC(C)(C)C)CC1	i	i	i	i	?
SMILES	Abeta yeast res	TDP43 rescue	Mito fusion act	aSyn yeast inh	FUS suppressor
CCc1c(C)c(C#N)c2nc3ccccc3n2c1NC	i	i	i	i	i
CCCC1Cc2c(sc(N)c2C#N)CO1 (stereo not drawn)	i	13µM	i	i	i
Cc1nc2ccc(C(=O)Nc3ccccc3Cl)cc2s1	i	11µM	i	i	i
COc1cc(OC)cc(C(=O)NC(=S)NNC(=O)Cc2cccs2)c1	i	13µM	i	?	i
Cc1ccc(-c2csc(C(O)c3ccccc3)n2)cc1C (stereo not drawn)	i	25µM	nt	?	i
C=CCn1c(SC(C)C#N)nc2ccccc2c1=O (stereo not drawn)	nt	nt	nt	i	nt

Bioassay records (PubChem BioAssay)
